Data reported in PubChem BioAssay.
For some assays here: Measured potencies and affinities stand elsewhere. Active and inactive are the calls of the source. Unless noted, the limit is not given here; nearly all actives have IC50 up to about 0.98 µM.

Test system: not listed separately
Test: inhibition of 3D7 malaria parasite growth – strain 3D7 (AID 2306; call rule not given here;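 also: 0% = DMSO wells and 100% = chloroquine plus artemisinin control wells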)
Settings: P. falciparum 3D7 erythrocytic growth, LDH absorbance, 72 h; at 2 µM; stronger effect = higher value

| Compound | growth inhibition |
| --- | --- |
| CNCc1ccc(-c2ccc3ccnc(N)c3c2)cc1 | 94% (active) |
| COc1ccc(Cc2cccc(C(C(=O)NCc3cc(Cl)cc(Cl)c3)N3CCN(C)CC3)c2)cc1 (centres undefined) | 101% (active) |
| N#Cc1ccc2c(c1)CCN(CCC1CCC(NC(=O)/C=C/c3nc4ccccc4s3)CC1)CC2 (centres undefined) | 90% (active) |
| O=C(NC1CCCCC1)N(Cc1ccc(-c2cccc(CNC3CCCC3)c2)cc1)C1CCN(Cc2ccccc2)CC1 | 95% (active) |

Molecular target: Calcium-dependent protein kinase 1 (Plasmodium falciparum (isolate 3D7)) (UniProt P62344)
Sequence (P62344 whole entry, looked up): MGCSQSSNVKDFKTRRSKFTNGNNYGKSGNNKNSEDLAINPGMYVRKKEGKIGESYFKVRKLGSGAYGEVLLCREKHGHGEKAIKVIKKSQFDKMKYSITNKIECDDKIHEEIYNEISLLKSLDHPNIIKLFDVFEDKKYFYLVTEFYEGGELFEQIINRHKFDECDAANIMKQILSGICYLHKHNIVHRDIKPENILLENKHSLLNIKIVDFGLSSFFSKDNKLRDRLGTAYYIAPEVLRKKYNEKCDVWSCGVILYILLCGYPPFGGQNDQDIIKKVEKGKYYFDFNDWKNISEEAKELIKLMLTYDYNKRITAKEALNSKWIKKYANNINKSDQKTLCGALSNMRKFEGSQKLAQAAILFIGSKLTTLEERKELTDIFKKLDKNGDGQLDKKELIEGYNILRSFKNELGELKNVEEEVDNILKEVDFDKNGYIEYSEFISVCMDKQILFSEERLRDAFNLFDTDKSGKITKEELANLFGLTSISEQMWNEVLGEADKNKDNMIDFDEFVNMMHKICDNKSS
Test: PfCDPK1 kinase inhibitors, biochemical, TCAMS library (AID 1159585);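 also: inhibitors leave more ATP so luminescence rises with inhibition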
Settings: recombinant PfCDPK1, Kinase-Glo ATP depletion luminescence

| Compound | outcome |
| --- | --- |
| CC[C@H](C)CNC(=O)c1cncc(-c2ccc(CNCCOc3ccccc3)cc2)c1 | inactive |
| COc1cccc(NC(=O)Nc2ccc(C)c(-c3ccc(C(=O)Nc4ccncc4)cc3)c2)c1 | inactive |
| CCCNCc1c(O)ccc2c(CNCCC)c(O)ccc12 | inactive |
| Clc1ncnc2ncn(Cc3cccc(Br)c3)c12 | inactive |
| CCN(CC)CCN(Cc1ccc(-c2ccc(C(F)(F)F)cc2)cc1)C(=O)c1ccc(-c2ccc(NC(=O)OC)cc2C)cc1 | inactive |
| CCNc1cc(C)nc(Nc2ccc(NC(=O)c3ccccc3)cc2)n1 | inactive |
| Cc1cccc2[nH]c(-c3cccc(-c4ccc(C(=O)NCc5ccccc5S(C)(=O)=O)cc4)c3)nc12 | inactive |
| CO/C(=C\C=C\c1cc2cc(Cl)c(Cl)cc2[nH]1)C(=O)NCCCCN1CCN(c2ccccc2OC)CC1 | inactive |
| COc1ccc(CNC2CCN(C)CC2)cc1-c1cccc(S(=O)(=O)NCc2ccccc2)c1 | inactive |
| O=C(c1cccc(Br)c1)N1CCN(c2ccc([N+](=O)[O-])c(NC3CC3)c2)CC1 | inactive |
| CN(C)CCNc1cc(-c2ccc3ccccc3c2)nc2ccccc12 | inactive |
| CC1(C)N=C(N)N=C(N)C1c1ccc(Cl)cc1 (centres undefined) | inactive |
| CCCCCCCc1c2c(C)c(C(=O)OCC)nc-2cc2n1CC(C)=C2C | inactive |
| COc1ccccc1Oc1c(N(C)S(=O)(=O)c2ccc(C(C)C)cc2)nc(C(F)(F)F)nc1N(C)S(=O)(=O)c1ccc(C(C)C)cc1 | inactive |
| Cc1ccc(CN2CCCN(Cc3cccc(C(=O)Nc4ccc(C(C)(C)C)cc4)c3)CC2)s1 | inactive |
| CCN(CC)C(=NCCCCCCN=C(NC(N)=NCc1ccc(Cl)cc1Cl)N(CC)CC)NC(N)=NCc1ccc(Cl)cc1Cl | inactive |
| CCCNCc1ccc(-c2ccc(CN(Cc3cccs3)C(=O)C3CCN(C)CC3)cc2)nc1 | inactive |
| O=C(Nc1cccc(-c2cccc(-c3nc4ccc(C(F)(F)F)cc4[nH]3)c2)c1)c1ccncc1 | inactive |
| CN(C)CCNC(=O)c1cccc(-c2cnc3ccc(NCc4ccc(Cl)c(Cl)c4)nn23)c1 | inactive |
| CC(C)(C)S[C@H]1S[C@H](SC(C)(C)C)[C@@H](OC(=O)c2ccccc2)C(OC(=O)c2ccccc2)[C@H]1OC(=O)c1ccccc1 (some centres undefined) | inactive |

| Compound | outcome |
| --- | --- |
| COC(=O)Cn1c(C2CCN(CC3CCN(C(=O)/C=C/c4ccc(Cl)c(Cl)c4)CC3)CC2)nc2ccccc21 | inactive |
| N#CCCN1CCN(Cc2cccc(-c3ccc(-c4nc5ccccc5[nH]4)s3)c2)CC1 | inactive |
| COc1ccc(-c2cccc(NC(=O)c3ccc(Cl)cc3)c2)cc1CN1CCNCC1 | inactive |
| CCCCCCOc1ccc(C(=O)N(Cc2ccccc2)c2c(-c3ccccc3)nc3cc(C)ccn23)cc1 | inactive |
| Fc1cccc(COc2ccc(-n3ccc4c(NCCCn5ccnc5)ncnc43)cc2Cl)n1 | inactive |
| COc1ccc(O)c(C(=O)c2cc(C(=O)NC3CCCCC3)c(=O)n(C3CCCCC3)c2)c1 | inactive |
| Cc1ccc(N(CCC(=N)N)Cc2ccccc2)cc1 | inactive |
| CC(C)Oc1ccccc1-c1csc(C(=O)NCC2CCN(Cc3ccc(C(C)(C)C)cc3)C2)c1 (centres undefined) | inactive |
| O=C1COc2ccc(CNC3CCC(O)(CCc4ccnc5cc6c(cc45)OCCO6)CC3)nc2N1 (centres undefined) | inactive |
| C#CCCC(=O)Nc1cccc(-c2cccc(-c3nc4ccc(C(F)(F)F)cc4[nH]3)c2)c1 | inactive |
| CC(=O)Oc1ccc(C(=O)Oc2ccccc2C#CC#N)cc1OC(C)=O | inactive |
| Cc1[nH]c(C)c(-c2ccc(-c3cccc(OC(F)(F)F)c3)nc2)c(=O)c1Cl | inactive |
| FC(F)(F)c1ccc2nc(-c3ccc(-c4ccc(CNCCN5CCNCC5)cc4)s3)[nH]c2c1 | inactive |
| CCCCCCP(=O)(COc1ccc(CCN(CC(O)COc2cccc3[nH]c(C(N)=O)cc23)CC(O)COc2cccc3[nH]c(C(N)=O)cc23)cc1)OCCCC (centres undefined) | inactive |
| C[C@@H]1CN(c2cnn(C/C=C/c3ccc(NC(=O)c4ccc(Cl)cc4)cc3)c(=O)c2Cl)C[C@H](C)N1 | inactive |
| Cc1noc(C)c1-c1cccc(CNCc2cccc(-c3cccc(-c4nc5c(C)cccc5[nH]4)c3)c2)c1 | inactive |
| CNCc1ccc(-c2ccc3ccnc(N)c3c2)cc1 | inactive |
| COc1ccc(Cc2cccc(C(C(=O)NCc3cc(Cl)cc(Cl)c3)N3CCN(C)CC3)c2)cc1 (centres undefined) | inactive |
| N#Cc1ccc2c(c1)CCN(CCC1CCC(NC(=O)/C=C/c3nc4ccccc4s3)CC1)CC2 (centres undefined) | inactive |
| O=C(NC1CCCCC1)N(Cc1ccc(-c2cccc(CNC3CCCC3)c2)cc1)C1CCN(Cc2ccccc2)CC1 | inactive |
